Laboratory results published in ChEMBL document CHEMBL4513216, “Probing the Open Global Health Chemical Diversity Library for Multistage-Active Starting Points for Next-Generation Antimalarials” (ACS Infect Dis, 2020).
The whole screen tested about 69,000 compounds, of which about 8,600 (12%) showed an effect of 50% or more. The entries come from a sample that favours strong results as a whole.

test system: Plasmodium berghei; assay: Screen against P. berghei liver stage (PbLuc), transformed with Luciferase, at 10uM; type: functional, HepG2; settings: tested at 10 uM

Structure (SMILES) | INHIBITION [%]
CN(C)CC(=O)N1CCC2(CC1)CN(Cc1ccccc1)C2 | 33.4
c1ccc(CO[C@H]2CN(c3ncccn3)C[C@@]23CCCO3)cc1 | -42.1
NC(=O)c1c(NC(=O)CCCC(=O)O)sc2c1CCc1ccccc1-2 | 33
COc1ccc2ccccc2c1CNCC1CCS(=O)(=O)C1 (configuration not stated) | 46.4
O=C(NCCc1c[nH]cn1)c1ccc(S(=O)(=O)NC2CCOC2)cc1 (configuration not stated) | 4.68
CC(=O)N1CCC(C(=O)N2CCOC(CC3CCCCC3)C2)CC1 (configuration not stated) | 54.8
Cc1nc2ncccn2c1C(=O)N1CCc2[nH]cnc2C1 | 22.5
COc1ccc(CN2CCN(c3ncc(Cl)cn3)CC2)cc1 | 11.8
Cc1oc(C(C)C)cc1C(=O)N1C[C@@H]2CC[C@H]1CN(S(=O)(=O)N(C)C)C2 | -19.5
CC(Cn1ccnc1)NCc1csc2c1CCCC2 (configuration not stated) | 31.4
COCCN(CCOC)S(=O)(=O)N(C)Cc1ccncc1 | 56
CSc1ccc(CNC(c2ccccc2F)c2nccn2C)cc1 (configuration not stated) | -27.24
COC(=O)c1ccc(N2CCN(C(=O)c3ccncc3)C(C)C2)cc1 (configuration not stated) | 27.1
COc1cc(C(=O)N2CCCS2(=O)=O)cc(Cl)c1OC | 21.1
CN(C)c1cc(CNC(=O)Nc2cccnc2N2CCCC2)ccn1 | -60.4
O=C(C1CC1)N1CC2(CCNCC2)c2cc(F)ccc21 | -12.2
COCCOC1CCN(C(C(=O)O)c2ccc3c(c2)OCO3)CC1 (configuration not stated) | 14.9
CC(C)n1c(=O)[nH]c2cn(-c3ccc(F)cc3)c(=O)n21 | 3.16
O=C(O)c1ccc(S(=O)(=O)Nc2cnn(CC(F)(F)F)c2)cc1 | 72.8
CCc1cnc(N2CC[C@H]3[C@@H]2CCC(=O)N3c2ccccc2)nc1 | 33.5
CC(Cn1cc(Br)cn1)C(=O)Nc1ccc(Br)cn1 (configuration not stated) | 81

Structure (SMILES) | INHIBITION [%]
Cn1c2c(ccc1=O)CC(Nc1ncc(F)cn1)CC2 (configuration not stated) | -89
CCc1n[nH]c(C2CN(C(=O)CCc3cccs3)CCO2)n1 (configuration not stated) | 51.3
COc1cc(NCc2c(C)noc2C)c(OC)cc1Cl | 28.7
CCN(C)Cc1cccc(CNC(=O)NCCc2ccccn2)c1 | 51
O=C(c1ccncc1)N1CCC(c2nc(O)cc(-c3cccnc3)n2)C1 (configuration not stated) | 48.9
CN1CCc2c(CNc3ncccn3)n[nH]c2C1 | 27.5
CSCC[C@H](NC(C)=O)C(=O)N(C)Cc1ccc(-n2cccn2)cc1 | 54.4
Cn1cc(C2CC(=O)NC23CCN(Cc2ccncc2)CC3)cn1 (configuration not stated) | -16.2
CSCC(=O)N1CCN(CC(O)C(C)(C)C)CC1 (configuration not stated) | 60.9
COc1cc(C(=O)N(Cc2ccco2)C2CC2)cc2c1OCCO2 | -2.37
CS(=O)(=O)NC[C@]12COC[C@H]1CN(CC1CCCC1)C2 | 6.82
CCOc1ncccc1NC(=O)NC1CCN(c2ncccn2)CC1 | -19.9
O=C(NC1CC1)c1cnc2n1CCCC2 | -40.6
COc1ccccc1OCC(=O)NS(=O)(=O)c1cc(F)ccc1F | 5.14
CCc1csc(C2CCCN(C(=O)c3ccc4[nH]nnc4c3)C2)n1 (configuration not stated) | -10.1
NCC1CCCN(c2nc(-c3ccccc3)nc3c2CCNCC3)C1 (configuration not stated) | 19.5
CCCOC(=O)NCCC1CN(c2cnn(C)c(=O)c2)CCO1 (configuration not stated) | 45.3
CCn1c(CC2CCNCC2)nn(Cc2ccc(C(=O)NC)o2)c1=O | 44.8
O=C1N(c2ccsc2)CCC12CCCN(Cc1cccnc1)C2 (configuration not stated) | -18.2
Cc1cc2c(=O)n3c(nc2s1)CCN(Cc1cnc(C)n1C)CC3 | 23.2
Cc1nc2ccccc2nc1CN(C)CC1CCCN1c1cccnn1 (configuration not stated) | 10.2

Structure (SMILES) | INHIBITION [%]
CCN(Cc1ccc2c(c1)OCO2)C(=O)NC(C)Cn1ccnc1 (configuration not stated) | 26.4
Fc1ccc(Nc2ccc(C3CCN(Cc4ncc[nH]4)CC3)nc2)nc1 | 56.9
CS(=O)(=O)CCNC(=O)Nc1ccc(Cl)cc1-n1cccc1 | 35.4
CC1Oc2ccc(S(=O)(=O)NCCCn3ccnc3)cc2NC1=O (configuration not stated) | 56.5
CCN(Cc1nc2c(cnn2C)c(=O)[nH]1)Cc1ccccc1Cl | -29.8
Cc1ccc(C(=O)N2CCc3ccc(=O)n(CCN(C)C)c3CC2)o1 | -17.2
CCN(CC)C(=O)c1nnsc1-c1ccc(Cl)cc1 | 33.9
Cc1cc(N2CCC(CO)(CC3CCCCO3)CC2)nc2ccccc12 (configuration not stated) | 53
CC(CNC(=O)c1cc(C2CC2)on1)N1CCc2ccccc21 (configuration not stated) | -51.5
CO[C@H]1CC[C@H]2[C@H]1OCCN2C(=O)CC1=CCCCC1 | 32.5
COCC(=O)N1CCC2(C1)c1ccccc1S(=O)(=O)N2CC1CC1 (configuration not stated) | 17.6
CCS(=O)(=O)N1CCC(NC(=O)c2cc(C)ccc2O)CC1 | 8.665
O=C(N1CCOCC1)[C@@]12CCO[C@@H]1CCN(CC1CCC1)C2 | 22.2
N#Cc1ccc(OCC(O)CN2CCN(c3nccs3)CC2)cc1 (configuration not stated) | 87.6
O=C(CCN1C[C@@H]2CC[C@H]1CN(c1ncccn1)C2)NCc1ccco1 | 6.67
O=C(NC[C@@H]1CCCO1)c1cc(Br)cnc1N1CCCCC1 | 20.4
Cc1nc(C)n(CC2CN(CCOc3ccccc3C#N)CCO2)n1 (configuration not stated) | -15.5
Cc1ccccc1CNC(=O)CN1CCCC(Cc2nccn2C)C1 (configuration not stated) | -50.8
Cc1ccc2nc(C)cc(NCCNS(=O)(=O)c3cn(C)nc3C)c2c1 | 55.5
O=C(CCn1cncn1)NCCOc1cccc(Cl)c1 | 10.7
